# Bioassay records deposited in PubChem by National Center for Advancing Translational Sciences (NCATS).
# This is a sample that favours compounds with a hit; in the whole collection about 19% have one here.
# DT40 TDP1 CPT = growth inhibition of DT40 Tdp1-/-;hTDP1 cells with camptothecin (screen for TDP1 inhibitors); Potency, µM (titrated, usually from 46.2 µM), for inactives: at the top dose activity change, negative = growth inhibition, usual class: inhibitors; AID 686979; chicken DT40 Tdp1-/-;hTDP1 cells + 20 nM CPT, ATP luminescence, 48 h; 420,000 tested, 12% active; also: nearly all actives have a fitted effect of over 55% in size
#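 Cell growth measured by CellTiter-Glo luminescence after a minimum 48 h, 37 C compound exposure with 20 nM CPT in Tdp1-knockout DT40 cells stably expressing hTDP1, seeded 400/well; qHTS titration format.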
# KB-3-1 cytotox = kills parental KB-3-1 adenocarcinoma cells. KB-3-1 viability, CellTiter-Glo ATP luminescence, 72 h. 400,000 tested, 1.4% active. Potency, µM (doses to about 46.1 µM), hits mostly cytotoxic; also: nearly all actives have a fitted effect of over 60% in size
#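 KB-3-1 parental drug-naive adenocarcinoma cells in DMEM/10% FBS, incubated 72 h at 37 C with pin-transferred compounds across a concentration series. Viability by CellTiter-Glo luminescence; concentration-response curves fitted after normalization.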
# HT1080NT lethal = kills 2HG-producing HT-1080-NT fibrosarcoma cells | HT-1080-NT fibrosarcoma viability, CellTiter-Glo ATP luminescence, 48 h | Potency, µM (top dose mostly 46.1 µM), inactives show top-dose activity, negative = less viability, actives largely listed as cytotoxic | 360,000 tested, 1.6% active;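 also: NT is the 2HG producing partner of a matched IDH1 knockdown line; 0% = DMSO-treated cells and -100% = media-only wells without cells; nearly all actives have a fitted effect of over 55% in size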
#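 A 48-hour cytotoxicity screen used HT-1080-NT cells plated 2 hours before compound delivery. ATP-based CellTiter-Glo luminescence measured viability, normalized to DMSO and no-cell controls.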
# KB-V1 cytotox = kills drug-selected multidrug resistant KB-V1 cells; KB-V1 MDR cells viability, CellTiter-Glo, 72 h; Potency, µM (top dose mostly 46.1 µM), most hits filed as cytotoxic; 400,000 tested, 3.4% active; AID 1347076; also: nearly all actives have a fitted effect of over 60% in size
#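 KB-V1, DMEM (no phenol red) + 10% FBS; cpd pin-transferred, titration series; 72 h, 37 degrees C; CellTiter-Glo, luminescence. Data normalized, curve-fit.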
# TDP1 cell noCPT = qHTS for Inhibitors of human tyrosyl-DNA phosphodiesterase 1 (TDP1): qHTS in cells in absence of CPT; DT40 Tdp1-/- hTDP1 cells, no CPT, ATP luminescence, 48 h; Potency, µM (doses to about 46.2 µM), inactives show top-dose activity change, negative = growth inhibition, most hits filed as inhibitors; 420,000 tested, 15% active; also: nearly all actives have a fitted effect of over 55% in size
#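 Chicken DT40 Tdp1-/- cells stably complemented with human TDP1 were seeded at 400 cells/well with DMSO in place of 20 nM camptothecin. After compound pinning, cells grew at least 48 hr at 37 °C; viability read by CellTiter-Glo luminescence.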
# HT1080 IDH1KD tx = kills HT-1080 cells with IDH1 knockdown. Potency, µM (top dose mostly 46.1 µM), without a hit: at the top dose activity, negative = toxicity, most hits filed as cytotoxic. 360,000 tested, 2% active. HT-1080 IDH1 knockdown viability, ATP luminescence, 48 h;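 also: 0% = DMSO wells and -100% = cell-free medium wells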
#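 Viability of IDH1-knockdown HT-1080 fibrosarcoma cells was assessed by CellTiter-Glo after 48 h at 37 °C with titrated compound; concentration-effect curves were classified by fit quality and response size.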
# Active calls of the source: *; i = inactive; ? = inconclusive; . = no result shown; [ ] = remark or other dose. Calls follow the shape of the dose curve; as a rule, active = well fitted curve in the direction sought with a large enough effect; inconclusive = small, poorly fitted or top-dose-only effect, or another doubt; inactive = no such curve, though single readings can be large; an effect the other way counts as inactive or inconclusive. Unless noted, % is scaled to controls: 0 for no effect and ±100 for the full control effect; potency is read from the fitted curve at half-maximal effect.
SMILES,DT40 TDP1 CPT,KB-3-1 cytotox,HT1080NT lethal,KB-V1 cytotox,TDP1 cell noCPT,HT1080 IDH1KD tx
Cc1cccc(CC(=O)Nc2ccc3nc(N4CCC(C)CC4)cc(C)c3c2)c1,21µM*,i,.,i,15µM*,.
Fc1ccc(/C=C\c2nccc3c2[nH]c2ccccc23)cc1,?,i,?,i,?,23µM*
Cc1ccc(NC2=C(Cl)C(=O)c3ccccc3C2=O)cc1,8.2µM*,?,3%,i,13µM*,-6%
CCOc1ccc(C(=O)Nc2cnn(Cc3ccc(Cl)c(Cl)c3)c2)cc1,?,?,?,2.6µM*,?,?
OCCC1CN(Cc2cccn2-c2nccs2)CCN1Cc1ccc(F)c(F)c1 (stereo unspecified),13µM*,i,-2%,i,18µM*,-1%
COc1cc(/C=C(/C#N)c2nc3ccccc3c(=O)[nH]2)ccc1O,-18%,i,-1%,i,-24%,0%
COc1cccc(C2CC(c3cccs3)=NN2S(C)(=O)=O)c1 (stereo unspecified),1%,i,2%,i,-17%,0%
O=C(Nc1ccccc1)c1ccc(S(=O)(=O)N2CCOCC2)cc1,-2%,i,0%,i,-15%,-2%
Cc1ccc(C(=O)CSC2=C(C#N)C(c3ccco3)C3=C(CCCC3=O)N2)cc1 (stereo unspecified),3.3µM*,?,5µM*,8.2µM*,3.3µM*,5.6µM*
Oc1ccc(Br)cc1/C=N/Nc1nc(N2CCCCC2)nc(N2CCOCC2)n1,15µM*,?,-2%,i,?,-3%
CCn1c(C)cc(C=C2C(=O)c3ccccc3C2=O)c1C,?,i,-4%,i,?,-18%
COc1ccccc1C(=O)NC(=O)Cn1nc(C)c([N+](=O)[O-])c1C,-9%,i,3%,i,5%,7%
O=C(NC(=O)c1cccc(F)c1)Nc1ccc(-c2cc(C(F)(F)F)nn2-c2ccccc2)cc1,-23%,i,.,i,-23%,.
CC1(C)CC2CC(C)(CN2C(=O)c2cc(-c3ccccc3O)on2)C1 (stereo unspecified),?,?,17%,i,13µM*,1%
COc1ccc(S(=O)(=O)Nc2ccc3c(c2)CCCN3S(=O)(=O)c2ccc(C)cc2)cc1F,?,i,.,i,21µM*,.
CCC(=O)Oc1ccc(C2Nc3ccccc3-c3nnc(SC)nc3O2)cc1 (stereo unspecified),-7%,i,.,i,-23%,.
CCOC(=O)CSc1nc2c([nH]c3ccccc32)c(=O)n1-c1ccc(OCC)cc1,-27%,i,.,i,-28%,.
COCCn1c(=NC(=O)CCS(=O)(=O)c2ccccc2)sc2cc(F)ccc21,18µM*,.,-6%,.,21µM*,-17%
CCCCn1nnnc1C(c1ccccc1)N1CCCN(Cc2ccc(F)cc2)CC1 (stereo unspecified),?,?,?,8.2µM*,?,-23%
CCOC(=O)C1=CCN(S(=O)(=O)c2ccccc2C)C1c1ccc(Br)cc1 (stereo unspecified),?,i,?,i,?,?
Cc1ccc(-c2noc(CC(=O)c3ccc([N+](=O)[O-])cc3)n2)cc1,?,i,0%,16µM*,?,0%
O=[N+]([O-])c1cccc(S(=O)(=O)/N=C(/Nc2ccccc2)c2ccccc2)c1,-9%,.,0%,.,-13%,0%
